The values below come from paper PMC11062922 (Nature Chemical Biology, 2023).

Where two headings read alike, the source gives them in different places.

In one test the test system is PKN2. Also noted: species or system human, MV4-11 + K-562 + COLO205 + SK-N-BE2 + OVCAR-8. The following applies: read-out: apparent Kd, n = 1.
In a further test the test system is PKN3. Also noted: species or system human, MV4-11 + K-562 + COLO205 + SK-N-BE2 + OVCAR-8. The following applies: read-out: apparent Kd, n = 1.
The test system of a further test is PIK3CG. Also noted: species or system human, MV4-11 + K-562 + COLO205 + SK-N-BE2 + OVCAR-8. Particulars: read-out: apparent Kd, compound concentrations: 100 nM and 1000 nM (sheet 'Samples'), n = 1.
Another test relates to PRKDC. Also noted: species or system human, MV4-11 + K-562 + COLO205 + SK-N-BE2 + OVCAR-8. Particulars: read-out: apparent Kd, compound concentrations: 100 nM and 1000 nM (sheet 'Samples'), n = 1.
A further test concerns PDGFRB. More on the design: species or system human, MV4-11 + K-562 + COLO205 + SK-N-BE2 + OVCAR-8. The following applies: read-out: apparent Kd, compound concentrations: 100 nM and 1000 nM (sheet 'Samples'), n = 1.
The next test has as its system PDXK. More on the design: species or system human, MV4-11 + K-562 + COLO205 + SK-N-BE2 + OVCAR-8. The following applies: read-out: apparent Kd, compound concentrations: 100 nM and 1000 nM (sheet 'Samples'), n = 1.
A further test relates to PIK3C3. Also noted: species or system human, MV4-11 + K-562 + COLO205 + SK-N-BE2 + OVCAR-8. Particulars: read-out: apparent Kd, n = 1.
The next test has as its system TESK2. More on the design: species or system human, MV4-11 + K-562 + COLO205 + SK-N-BE2 + OVCAR-8. Particulars: read-out: apparent Kd, compound concentrations: 100 nM and 1000 nM (sheet 'Samples'), n = 1.
For a further test, the system named is SLK. More on the design: species or system human, MV4-11 + K-562 + COLO205 + SK-N-BE2 + OVCAR-8. The following applies: read-out: apparent Kd, n = 1.
A further test relates to TAOK1. Also noted: species or system human, MV4-11 + K-562 + COLO205 + SK-N-BE2 + OVCAR-8. Particulars: read-out: apparent Kd; compound concentrations: 100 nM and 1000 nM (sheet 'Samples'), CATDS: 1; n = 1.
The subject of another test is RIPK2. Also noted: species or system human, MV4-11 + K-562 + COLO205 + SK-N-BE2 + OVCAR-8. Particulars: read-out: apparent Kd, compound concentrations: 100 nM and 1000 nM (sheet 'Samples'), n = 1.
A further test has as its target Q6ZSR9 (human, UniProt Q6ZSR9). More on the design: species or system MV4-11 + K-562 + COLO205 + SK-N-BE2 + OVCAR-8. Particulars: read-out: apparent Kd, n = 1.
The next test concerns RPS6KB1. Also noted: species or system human, MV4-11 + K-562 + COLO205 + SK-N-BE2 + OVCAR-8. The following applies: read-out: apparent Kd, n = 1.
The subject of the next test is ADCK3. Particulars: read-out: apparent Kd, n = 1.
The test system of the next test is MAP3K2. The following applies: read-out: apparent Kd, n = 1.
A further test relates to NQO1. Particulars: read-out: apparent Kd, n = 1.
For a further test, the system named is PRKX;PRKY. The following applies: read-out: apparent Kd, n = 1.
The next test deals with STK26. Particulars: read-out: apparent Kd, n = 1.
Another test relates to TESK1. The following applies: read-out: apparent Kd, n = 1.
The subject of another test is TGFBR2. Particulars: read-out: apparent Kd, n = 1.
Where [1] appears, read: compound concentrations:100 nM and 1000 nM (sheet 'Samples').
Where [2] appears, read: compound concentrations: 100 nM and 1000 nM (sheet 'Samples'), CATDS: 1.
[3] abbreviates: compound concentrations:100 nM and 1000 nM (sheet 'Lestaurtinib' of Supplementary Table 1),run:Lestaurtinib_02443_R3,Plate:MR009.
Setting [4] is: compound concentrations:100 nM and 1000 nM (sheet 'Lestaurtinib' of Supplementary Table 1),run:Lestaurtinib_02584_R3,Plate:MR017.

Q6ZSR9, sequence (Q6ZSR9 whole entry, looked up): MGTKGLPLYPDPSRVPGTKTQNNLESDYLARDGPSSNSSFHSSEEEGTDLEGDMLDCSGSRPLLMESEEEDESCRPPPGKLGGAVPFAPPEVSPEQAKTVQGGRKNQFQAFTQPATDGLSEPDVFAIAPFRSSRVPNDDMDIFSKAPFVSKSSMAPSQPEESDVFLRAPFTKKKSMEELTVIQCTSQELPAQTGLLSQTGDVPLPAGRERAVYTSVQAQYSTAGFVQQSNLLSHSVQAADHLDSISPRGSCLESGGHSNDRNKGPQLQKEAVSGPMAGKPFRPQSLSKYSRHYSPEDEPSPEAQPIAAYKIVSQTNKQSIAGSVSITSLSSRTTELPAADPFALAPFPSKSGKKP

Regarding `CCn1c(-c2nonc2N)nc2ccccc21` [SB-693162], the potency estimated from few doses in the test with PKN2 (setting [1]) was 157 nM; in the test on PKN3 (setting [1]), 1280 nM.

`CN(C)S(=O)(=O)c1cc(-c2ccc3nccc(-c4cccc(S(N)(=O)=O)c4)c3c2)cnc1N` [GSK1669921A]: the potency estimated from few doses in the test on PIK3CG (CATDS: 0.14675867951409499) is 466 nM; in the test with PRKDC (CATDS: 0.12241161716625901) it was 920 nM.

On to `O=C(NCCNc1ccnc(Nc2ccc(F)cc2)n1)Nc1ccccc1F` [GSK1379880A], for which the potency estimated from few doses in the test with PDGFRB (CATDS: 0.36710217729011002) is 1450 nM.

With `Cn1ccc(-c2cccc(Nc3ccnc4cc(-c5nccs5)ccc34)c2)n1` [GW525701_KCGS], in the test with PDXK (CATDS: 0.47551644164597001), the potency estimated from few doses was 1690 nM.

In the case of `Cc1nn2c(=O)cc(N3CCOCC3)nc2n1Cc1cccc(Cl)c1Cl` [GSK2342769A], the potency estimated from few doses in the test with PIK3C3 (setting [1]) was 8.1 nM.

On to `Cc1cc(-c2ccc3c(c2)CC[C@@H](N[C@@H](C)c2ccccc2)C3)cnc1N.Cc1cc(-c2ccc3c(c2)CC[C@@H](N[C@@H](C)c2ccccc2)C3)cnc1N.Cl.Cl` [GW412617A], for which the potency estimated from few doses in the test with TESK2 (CATDS: 0.45795860987145298) was 1470 nM.

With `COc1ccc(-c2coc3ncnc(N)c23)cc1` [GW642125X], in the test on PDGFRB (CATDS: 1), the potency estimated from few doses was 1540 nM.

As to `Cc1ccccc1Cn1ccn2c(=O)cc(N3CCOCC3)nc12` [GSK2269905A], in the test on TESK2 (CATDS: 0.33988229357461403), the potency estimated from few doses was 1410 nM.

For `O=c1cc(N2CCOCC2)nc2n(Cc3ccc(F)c(Cl)c3)ccn12` [GSK2297099A], in the test on PIK3C3 (setting [1]), the potency estimated from few doses is 912 nM.

Consider `COc1ncc(-c2cc(-c3ncc(CN4C[C@@H](C)O[C@@H](C)C4)o3)c3cn[nH]c3c2)cc1NS(C)(=O)=O` [GSK2292767], for which the potency estimated from few doses with PDXK (CATDS: 9.0064918958082996E-2) is 779 nM; in the test with PIK3C3 (compound concentrations: 100 nM and 1000 nM (sheet 'Samples'), CATDS: 0.16198268418526299) it was 70.7 nM; with PIK3CG (CATDS: 0.13255621983520199), 142 nM; in the test on PRKDC (CATDS: 9.7121910991741403E-2), 515 nM.

`O=C1NC(=O)C(c2ccccc2Cl)=C1Nc1cccc(Cl)c1` [SB-342409]: the potency estimated from few doses with SLK (setting [1]) was 811 nM.

On to `CSc1ccc(NC2=C(c3ccccc3Cl)C(=O)NC2=O)cc1` [SB-342411], for which the potency estimated from few doses in the test on SLK (setting [1]) is 1400 nM.

Turning to `O=C(NCCNc1ccnc(Nc2ccc(F)cc2)n1)Nc1ccc2c(c1)OCO2` [GSK1379882A], in the test on TAOK1, the potency estimated from few doses was 1250 nM.

Turning to `Cc1cc(O)cc(C)c1/C=C/c1cncc(C(=O)OC(C)(C)C)c1` [GW439255X], the potency estimated from few doses in the test with RIPK2 (CATDS: 1) was 437 nM.

On to `Cc1nnc(-c2ccc(C)c(-c3ccc(C(=O)Nc4ccc(NS(C)(=O)=O)cc4)cc3)c2)o1` [GW702865X], for which the potency estimated from few doses in the test with TAOK1 is 1620 nM.

Take `CCn1c(-c2nonc2N)nc2cnc(Oc3cccc(NC(=O)c4ccc(N(C)C)cc4)c3)cc21` [GSK248233A]: the potency estimated from few doses was 1780 nM with PKN2 (setting [1]), 2120 nM in the test with Q6ZSR9 (setting [1]) and 978 nM in the test on RPS6KB1 (setting [1]).

Consider `CCn1c(-c2nonc2N)nc2c(N3CCCC3)nccc21` [SB-744941], for which the potency estimated from few doses with PKN3 (setting [2]) was 2110 nM.

Regarding `CNC(=O)c1cncc(/C=C/c2c(Cl)cccc2Cl)c1` [GW445014X], the potency estimated from few doses in the test on RIPK2 (CATDS: 1) is 773 nM.

Turning to `Cc1nn(-c2ccccc2)c(O)c1C(=O)c1ccccc1` [RO1151080-000], the potency estimated from few doses with TESK2 (CATDS: 1) is 1360 nM.

For the compound `CC1=C(C(=O)Nc2cc3cn[nH]c3cc2F)C(c2ccc(C(F)(F)F)cc2)CC(=O)N1` (stereo not shown) [GSK429286A], the potency estimated from few doses with PKN3 (compound concentrations: 100 nM and 1000 nM (sheet 'Samples'), CATDS: 0.172679408369589) is 1700 nM.

Consider `Nc1nonc1-c1nc2cnccc2n1C1CC1` [SB-736302], for which the potency estimated from few doses in the test on PKN2 (compound concentrations: 100 nM and 1000 nM (sheet 'Samples'), CATDS: 0.42822259112974997) was 348 nM; in the test with RPS6KB1 (compound concentrations: 100 nM and 1000 nM (sheet 'Samples'), CATDS: 0.26812352090996999), 794 nM.

As to `O=C1NC(=O)C(c2ccccc2Cl)=C1Nc1cccc(O)c1` [SB-390527], the potency estimated from few doses in the test with SLK (setting [2]) is 1140 nM.

Lestaurtinib: the potency estimated from few doses was 1630 nM with ADCK3 (compound concentrations:100 nM and 1000 nM (sheet 'Lestaurtinib' of Supplementary Table 1),run:Lestaurtinib_02364_R1,Plate:MR002); 80.8 nM in the test on ADCK3 (compound concentrations:100 nM and 1000 nM (sheet 'Lestaurtinib' of Supplementary Table 1),run:Lestaurtinib_02422_R1,Plate:MR006); 474 nM with ADCK3 (compound concentrations:100 nM and 1000 nM (sheet 'Lestaurtinib' of Supplementary Table 1),run:Lestaurtinib_02437_R3,Plate:MR007); 1620 nM in the test on ADCK3 (compound concentrations:100 nM and 1000 nM (sheet 'Lestaurtinib' of Supplementary Table 1),run:Lestaurtinib_02572_R1,Plate:MR015); 2130 nM in the test on MAP3K2 (compound concentrations:100 nM and 1000 nM (sheet 'Lestaurtinib' of Supplementary Table 1),run:Lestaurtinib_02339_R2,Plate:MR001); 2170 nM in the test with MAP3K2 (setting [3]). Moreover, the potency estimated from few doses with NQO1 (compound concentrations:100 nM and 1000 nM (sheet 'Lestaurtinib' of Supplementary Table 1),run:Lestaurtinib_02438_R3,Plate:MR008) was 1600 nM; in the test on NQO1 (compound concentrations:100 nM and 1000 nM (sheet 'Lestaurtinib' of Supplementary Table 1),run:Lestaurtinib_02765_R1,Plate:MR026) it was 1440 nM; with NQO1 (compound concentrations:100 nM and 1000 nM (sheet 'Lestaurtinib' of Supplementary Table 1),run:Lestaurtinib_03172_R1,Plate:MR031) it was 1700 nM; in the test with PRKX;PRKY (setting [3]), 1430 nM; in the test with PRKX;PRKY (compound concentrations:100 nM and 1000 nM (sheet 'Lestaurtinib' of Supplementary Table 1),run:Lestaurtinib_02896_R3,Plate:MR030), 2210 nM; in the test on STK26 (compound concentrations:100 nM and 1000 nM (sheet 'Lestaurtinib' of Supplementary Table 1),run:Lestaurtinib_02407_R1,Plate:MR005), 1700 nM. The potency estimated from few doses is 2250 nM with STK26 (compound concentrations:100 nM and 1000 nM (sheet 'Lestaurtinib' of Supplementary Table 1),run:Lestaurtinib_02473_R3,Plate:MR010); 2350 nM with STK26 (setting [4]); 1960 nM in the test on TESK1 (compound concentrations:100 nM and 1000 nM (sheet 'Lestaurtinib' of Supplementary Table 1),run:Lestaurtinib_02482_R3,Plate:MR011); 1310 nM in the test with TESK1 (compound concentrations:100 nM and 1000 nM (sheet 'Lestaurtinib' of Supplementary Table 1),run:Lestaurtinib_02487_R1,Plate:MR012); 1960 nM with TESK1 (setting [4]); 994 nM in the test with TESK1 (compound concentrations:100 nM and 1000 nM (sheet 'Lestaurtinib' of Supplementary Table 1),run:Lestaurtinib_02748_R2,Plate:MR024). For the same compound, the potency estimated from few doses in the test on TGFBR2 (setting [3]) is 1570 nM; in the test on TGFBR2 (compound concentrations:100 nM and 1000 nM (sheet 'Lestaurtinib' of Supplementary Table 1),run:Lestaurtinib_03172_R3,Plate:MR031), 2210 nM; in the test with TGFBR2 (compound concentrations:100 nM and 1000 nM (sheet 'Lestaurtinib' of Supplementary Table 1),run:Lestaurtinib_03252_R2,Plate:MR032) it was 2120 nM.

Consider `c1ccc(Oc2ccc(Nc3ccnc4ccc(-c5ccccn5)cc34)cc2)cc1` [GW407034X], for which, in the test on RIPK2 (CATDS: 0.62079920866718596), the potency estimated from few doses is 189 nM.

`COc1cc2ncn(-c3cc(OCC4CCCO4)c(C(N)=O)s3)c2cc1OC` (stereo not shown) [GSK204607A]: the potency estimated from few doses in the test with SLK (compound concentrations: 100 nM and 1000 nM (sheet 'Samples'), CATDS: 0.28828322823587899) is 1160 nM.

For `COC[C@H](NC1=NC(=O)/C(=C/c2ccc3ncccc3c2)S1)c1ccccc1` [RO4595946-000], the potency estimated from few doses in the test with Q6ZSR9 (setting [2]) is 1580 nM.

Consider `CNC(=O)c1cncc(/C=C/c2ccccc2C)c1` [GW445015X], for which the potency estimated from few doses in the test with RIPK2 (CATDS: 1) was 795 nM.
